Test results reported in publication PMC11995724, “Antibiotic target discovery by integrated phenotypic and activity-based profiling of electrophilic fragments” (Cell chemical biology, 2025).
Hit rate of the full screen: of about 3,200 compounds, about 75 (2%) showed an effect of 50% or more. Only a selection was taken, and strong results are over-represented in it overall.

System: T1, S. aureus MSSA476
T1 construct: MSSA476
Set-up: species or system S. aureus MSSA476 (TSB) or V. cholerae SAD30 (LB); 384-well bacterial growth screen at 25 uM, OD600 relative to DMSO control
Conditions: relative growth, OD600, TSB; 25 µM; inhibitor

| SMILES | % of control remaining [%] |
| --- | --- |
| O=C(O)c1csc(C(=O)CCl)c1 [10-E22, 5-(2-chloroacetyl)thiophene-3-carboxylic acid] | 88.4375 |
| C=CC(=O)NC1CCCN(C(=O)CCC(F)(F)F)C1 (centres unmarked) [1-B03, N-[1-(4,4,4-trifluorobutanoyl)piperidin-3-yl]prop-2-enamide] | 102.681 |
| CC(Cl)C(=O)Nc1sc(-c2ccccc2)cc1C(N)=O (centres unmarked) [4-H13, 2-(2-chloropropanamido)-5-phenylthiophene-3-carboxamide] | 58.3135 |
| Cc1cc(C(=O)CCl)c(C)n1CCc1ccc(F)cc1 [10-G14, 2-chloro-1-{1-[2-(4-fluorophenyl)ethyl]-2,5-dimethyl-1H-pyrrol-3-yl}ethan-1-one] | 123.75 |
| C=CC(=O)NCCc1nnc(C)s1 [3-G22, N-[2-(5-methyl-1,3,4-thiadiazol-2-yl)ethyl]prop-2-enamide] | 111.45 |
| O=C(CCl)Nc1nc(-c2ccccc2)cs1 [4-L04, 2-chloro-N-(4-phenyl-1,3-thiazol-2-yl)acetamide] | 143.306 |
| O=C(CCl)N1N=C(c2cccs2)CC1c1cccs1 (centres unmarked) [4-O18, 1-[3,5-bis(thiophen-2-yl)-4,5-dihydro-1H-pyrazol-1-yl]-2-chloroethan-1-one] | 105.193 |
| CC(C)OC(=O)c1ccc(NC(=O)C(C)Cl)cc1 (stereo not drawn) [4-K08, propan-2-yl 4-(2-chloropropanamido)benzoate] | 110.148 |
| N#CC(C(=O)CCl)=C1Nc2cc(Cl)ccc2S1 [10-O08, 4-chloro-2-(5-chloro-2,3-dihydro-1,3-benzothiazol-2-ylidene)-3-oxobutanenitrile] | 100 |
| Cc1cc(C(=O)CCl)c(C)n1-c1ccon1 [10-F06, 2-chloro-1-[2,5-dimethyl-1-(1,2-oxazol-3-yl)-1H-pyrrol-3-yl]ethan-1-one] | 106.875 |
| Cc1cc(C(=O)CCl)c(C)n1Cc1ccccc1 [10-M14, 1-(1-benzyl-2,5-dimethyl-1H-pyrrol-3-yl)-2-chloroethan-1-one] | 143.438 |
| CSc1cccc(-n2c(C)cc(C(=O)CCl)c2C)c1 [10-J16, 2-chloro-1-{2,5-dimethyl-1-[3-(methylsulfanyl)phenyl]-1H-pyrrol-3-yl}ethan-1-one] | 12.8125 |
| N#CC(=Cc1cccc(Cl)c1Cl)C(=O)NCc1ccccc1 [8-L04, N-benzyl-2-cyano-3-(2,3-dichlorophenyl)prop-2-enamide] | -0.332 |
| CCc1cnc(N2CCN(C(=O)C(C)Cl)CC2)s1 (centres unmarked) [7-C20, 2-chloro-1-[4-(5-ethyl-1,3-thiazol-2-yl)piperazin-1-yl]propan-1-one] | 99.2151 |
| CCN(Cc1ccc(C#N)cc1F)C(=O)CCl [5-H08, 2-chloro-N-[(4-cyano-2-fluorophenyl)methyl]-N-ethylacetamide] | 105.282 |
| O=C(CCl)N1CCCSc2ccccc21 [4-E16, 2-chloro-1-(2,3,4,5-tetrahydro-1,5-benzothiazepin-5-yl)ethan-1-one] | 116.627 |
| Cc1cc(C(=O)CCl)c(C)n1-c1ccc(Cl)c(C(F)(F)F)c1 [10-L18, 2-chloro-1-{1-[4-chloro-3-(trifluoromethyl)phenyl]-2,5-dimethyl-1H-pyrrol-3-yl}ethan-1-one] | 0.3125 |
| CC(C)NC(=O)C(C#N)=Cc1cccc2ccccc12 [8-P06, 2-cyano-3-(naphthalen-1-yl)-N-(propan-2-yl)prop-2-enamide] | 127.801 |
| N#CC(=Cc1cccs1)C(=O)Nc1ccc(C(=O)O)cc1 [8-A04, 4-[2-cyano-3-(thiophen-2-yl)prop-2-enamido]benzoic acid] | 109.212 |
| C=CC(=O)N1CCOCC2(COCCN2C)C1 (centres unmarked) [3-J14, 1-{1-methyl-4,8-dioxa-1,11-diazaspiro[5.6]dodecan-11-yl}prop-2-en-1-one] | 109.012 |
| N#CC(=Cc1ccc([N+](=O)[O-])c(Cl)c1)C(=O)NC1CCCCC1 [8-B08, 3-(3-chloro-4-nitrophenyl)-2-cyano-N-cyclohexylprop-2-enamide] | 29.8755 |
| Cc1cc(C(=O)C(C)Cl)c(C)n1-c1ccc(OC(F)F)cc1 (centres unmarked) [10-E10, 2-chloro-1-{1-[4-(difluoromethoxy)phenyl]-2,5-dimethyl-1H-pyrrol-3-yl}propan-1-one] | 125.938 |
| Cc1cc(C(=O)CCl)c(C)n1Cc1ccccc1Cl [10-P16, 2-chloro-1-{1-[(2-chlorophenyl)methyl]-2,5-dimethyl-1H-pyrrol-3-yl}ethan-1-one] | 127.813 |
| CCc1ccc(C(=O)CCl)cc1 [10-F18, 2-chloro-1-(4-ethylphenyl)ethan-1-one] | 102.188 |
| CCc1nsc(N2CCN(C(=O)C(C#N)=Cc3ccco3)CC2)n1 [9-K05, 2-[4-(3-ethyl-1,2,4-thiadiazol-5-yl)piperazine-1-carbonyl]-3-(furan-2-yl)prop-2-enenitrile] | 96.779 |
| CCS(=O)(=O)N1CCc2cc(C(=O)CCl)ccc21 [10-E18, 2-chloro-1-[1-(ethanesulfonyl)-2,3-dihydro-1H-indol-5-yl]ethan-1-one] | 0.3125 |
| C=CC(=O)NCc1ncoc1C(F)(F)F [3-E18, N-{[5-(trifluoromethyl)-1,3-oxazol-4-yl]methyl}prop-2-enamide] | 106.922 |

| SMILES | % of control remaining [%] |
| --- | --- |
| CN1C(=O)Cc2cc(C(=O)CCl)ccc21 [10-G07, 5-(2-chloroacetyl)-1-methyl-2,3-dihydro-1H-indol-2-one] | 132.813 |
| CC(NC(=O)CCl)c1cn(-c2ccccc2)nn1 (centres unmarked) [5-O06, 2-chloro-N-[1-(1-phenyl-1H-1,2,3-triazol-4-yl)ethyl]acetamide] | 91.0747 |
| O=C(CCl)N1N=C(c2cccs2)CC1c1cccc(O)c1 (centres unmarked) [6-L04, 2-chloro-1-[5-(3-hydroxyphenyl)-3-(thiophen-2-yl)-4,5-dihydro-1H-pyrazol-1-yl]ethan-1-one] | 3.7561 |
| CC(C)NC(=O)C(C#N)=Cc1cccc(Cl)c1Cl [9-C07, 2-cyano-3-(2,3-dichlorophenyl)-N-(propan-2-yl)prop-2-enamide] | 109.963 |
| N#CC(C(=O)CCl)=C1NC2=C(CCc3ccccc32)S1 [10-N10, 4-chloro-2-{1H,2H,4H,5H-naphtho[1,2-d][1,3]thiazol-2-ylidene}-3-oxobutanenitrile] | 59.6875 |
| N#CC(=Cc1ccc([N+](=O)[O-])o1)C(=O)NCc1ccco1 [8-I17, 2-cyano-N-[(furan-2-yl)methyl]-3-(5-nitrofuran-2-yl)prop-2-enamide] | -0.6639 |
| O=C(CCl)NC1CC(=O)N(c2cccc(C(F)(F)F)c2)C1 (centres unmarked) [5-E09, 2-chloro-N-{5-oxo-1-[3-(trifluoromethyl)phenyl]pyrrolidin-3-yl}acetamide] | 113.661 |
| COCCn1c(C)cc(C(=O)CCl)c1C [10-D13, 2-chloro-1-[1-(2-methoxyethyl)-2,5-dimethyl-1H-pyrrol-3-yl]ethan-1-one] | 103.125 |
| CSc1ccc(C(=O)CCl)cc1 [10-E07, 2-chloro-1-[4-(methylsulfanyl)phenyl]ethan-1-one] | 2.1875 |
| CC(C)C(=O)Nc1ccc(C(=O)C(C)Cl)cc1 (centres unmarked) [10-E08, N-[4-(2-chloropropanoyl)phenyl]-2-methylpropanamide] | 106.875 |
| O=C1C=CC(=O)N1c1ccccc1F [10-D17, 1-(2-fluorophenyl)-2,5-dihydro-1H-pyrrole-2,5-dione] | 118.75 |
| CC(NC(=O)CCl)C(=O)Nc1ccc(Cl)cc1 (centres unmarked) [5-G11, 2-(2-chloroacetamido)-N-(4-chlorophenyl)propanamide] | 83.4244 |
| N#Cc1ccc(N2C(=O)C=CC2=O)cc1 [10-B09, 4-(2,5-dioxo-2,5-dihydro-1H-pyrrol-1-yl)benzonitrile] | 133.438 |
| COc1ccc(-c2csc(NC(=O)CCl)n2)cc1 [4-N06, 2-chloro-N-[4-(4-methoxyphenyl)-1,3-thiazol-2-yl]acetamide] | 111.291 |
| CCc1cc(SC#N)cc(C)c1NC(=O)CCl [4-M04, 2-chloro-N-[4-(cyanosulfanyl)-2-ethyl-6-methylphenyl]acetamide] | 101.382 |
| Cc1cc(C(=O)CCl)c(C)n1-c1cc(Cl)cc(Cl)c1 [10-I04, 2-chloro-1-[1-(3,5-dichlorophenyl)-2,5-dimethyl-1H-pyrrol-3-yl]ethan-1-one] | 0 |
| CC(Cl)C(=O)NCc1nn(-c2ccccc2)c2c1CCC2 (centres unmarked) [7-P05, 2-chloro-N-({1-phenyl-1H,4H,5H,6H-cyclopenta[c]pyrazol-3-yl}methyl)propanamide] | 91.9937 |
| CCNC(=O)C(C#N)=Cc1ccc(OC(F)F)cc1 [8-E05, 2-cyano-3-[4-(difluoromethoxy)phenyl]-N-ethylprop-2-enamide] | 113.527 |
| COc1ccc(C(=O)CCl)cc1Cl [10-D10, 2-chloro-1-(3-chloro-4-methoxyphenyl)ethan-1-one] | -0.3125 |
| CC(Cl)C(=O)N(Cc1ccccc1)Cc1ccccc1 (centres unmarked) [5-K19, N,N-dibenzyl-2-chloropropanamide] | 103.097 |
| O=C(CCl)Cc1cc(Cl)cc(Cl)c1 [10-I15, 1-chloro-3-(3,5-dichlorophenyl)propan-2-one] | 23.125 |
| N#CC(=Cc1ccc(Cl)c([N+](=O)[O-])c1)C(=O)N1CCCC1 [9-N05, 3-(4-chloro-3-nitrophenyl)-2-(pyrrolidine-1-carbonyl)prop-2-enenitrile] | 107.566 |
| O=C(CCl)c1c[nH]c2ccc(F)cc12 [10-O11, 2-chloro-1-(5-fluoro-1H-indol-3-yl)ethan-1-one] | 120.625 |
| C=CC(=O)NCc1ccc(C(=O)N2CCCOC(C)(C)C2)cc1 [3-N06, N-{[4-(2,2-dimethyl-1,4-oxazepane-4-carbonyl)phenyl]methyl}prop-2-enamide] | 118.764 |
| O=C1C=CC(=O)N1c1ccc(F)cc1 [10-M10, 1-(4-fluorophenyl)-2,5-dihydro-1H-pyrrole-2,5-dione] | 118.75 |
| CSc1ccc(C=C(C#N)C(=O)Nc2cccc(Cl)c2C)cc1 [8-N11, N-(3-chloro-2-methylphenyl)-2-cyano-3-[4-(methylsulfanyl)phenyl]prop-2-enamide] | 130.788 |
